In PubChem BioAssay (NCI):
This is part of a sample that, as a whole, favours compounds with a hit. Of some 83,000 tested, about 20% had one in any assay.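 Cell lines were cultured in 96-well plates, exposed to a single compound concentration, and assessed for percent growth 48 hours later.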 Calls of active or inactive are those of the source. The calls were made as follows: active = growth percent below 10; inactive = the rest.

What was measured:
Experiment in all cases: NCI-60 one-dose screen, 48 h (100 = growth as untreated, 0 = no growth, -100 = all killed)
[1] = tested on: HCT-15 colon; details: 10 µM unless noted
[2] = tested on: HT29 colon; details: 10 µM unless noted
[3] = tested on: SNB-75 CNS; details: 10 µM unless noted
[4] = tested on: SNB-19 CNS; details: 10 µM unless noted
[5] = tested on: U251 CNS; details: 10 µM unless noted
[6] = tested on: PC-3 prostate; details: 10 µM unless noted
[7] = tested on: SK-MEL-5 melanoma; details: 10 µM unless noted
[8] = tested on: UACC-62 melanoma; details: 10 µM unless noted
[9] = tested on: LOX IMVI melanoma; details: 10 µM unless noted
[10] = tested on: SK-MEL-28 melanoma; details: 10 µM unless noted
[11] = tested on: EKVX NSCLC; details: 10 µM unless noted
[12] = tested on: SN12C renal; details: 10 µM unless noted
[13] = tested on: UO-31 renal; details: 10 µM unless noted
[14] = tested on: TK-10 renal; details: 10 µM unless noted
[15] = tested on: ACHN renal; details: 10 µM unless noted
[16] = tested on: CAKI-1 renal; details: 10 µM
[17] = tested on: CCRF-CEM leukemia; details: 10 µM unless noted
[18] = tested on: MOLT-4 leukemia; details: 10 µM unless noted
[19] = tested on: A498 renal; details: 10 µM unless noted

Measured: growth

Cc1cc(=O)n2nc(-c3cn(C)c4ccc(Cl)cc34)sc2n1
inactive: [1] 86.4% | [2] 104% | [3] 97% | [4] 96.6% | [5] 98.5% | [6] 86.2% | [7] 88.8% | [8] 86.8% | [9] 85.4% | [10] 100% | [11] 89.5% | [12] 91.6% | [13] 87.1% | [14] 138% | [15] 89.8% | [16] 79% | [17] 88.3% | [18] 86.6%

Cc1ccc(-c2cc3nc(C(Cl)Cl)nc(-c4ccccc4)n3n2)cc1
inactive: [1] 75.6% | [2] 74.9% | [3] 99.3% | [4] 74.1% | [5] 66.8% | [6] 79.3% | [7] 92.2% | [8] 91.9% | [9] 109% | [10] 101% | [11] 99.6% | [12] 107% | [13] 91.8% | [14] 108% | [15] 47.5% | [16] 72.7% | [17] 101% | [18] 97%

CS(=O)c1nccc(-c2c(-c3ccc(F)c(OCc4ccc(F)cc4)c3)nc3sccn23)n1 (stereo unspecified)
inactive: [1] 59.4% | [2] 27.9% | [3] 94.4% | [4] 68.7% | [5] 96% | [7] 100% | [8] 85.6% | [9] 78.6% | [10] 41.1% | [11] 75.2% | [12] 93.6% | [13] 89.3% | [14] 108% | [15] 77.2% | [16] 70.8% | [17] 45.8%
active: [6] -10.7%

C/C(=N\NC(=O)CSc1nc2sc3c(c2c(=O)n1-c1ccccc1)CCC(C)C3)c1ccc(Cl)cc1 (stereo unspecified)
inactive: [1] 25.7% | [2] 62.8% | [3] 41.5% | [4] 35.3% | [5] 26.7% | [6] 31.7% | [10] 25.4% | [11] 31.5% | [12] 29.2% | [13] 17% | [14] 32.8% | [15] 13.4% | [16] 12.8% | [17] 12.6% | [18] 14%
active: [7] -14.9% | [8] 4.83% | [9] 6.72%

COc1cnc2c(c1)C(=O)c1c-2n(CCCn2ccnc2)c(=O)c2cc(OC)c(OC)cc12
inactive: [3] 12.4% | [4] 14.9% | [10] 45.5%
active: [1] -53.2% | [2] -56.1% | [5] -84.8% | [6] -54.9% | [7] -28.4% | [8] -11% | [9] -51.5% | [11] -9.94% | [12] 3.73% | [13] -91.4% | [14] -91.4% | [15] -36.1% | [16] 9.33% | [17] -2.01%

CSc1nccc(-c2c(-c3ccc(F)c(OCc4ccc(F)cc4)c3)nc3sccn23)n1
inactive: [1] 64.6% | [2] 67.8% | [3] 113% | [4] 72.6% | [5] 60.2% | [6] 55.2% | [7] 19.2% | [8] 38% | [9] 74% | [10] 87.5% | [11] 89.8% | [12] 74% | [13] 53.7% | [14] 70% | [15] 43.8% | [16] 68% | [19] 46.5% | [17] 81.8% | [18] 45.1%

COc1ccc(/C=N\NC(=O)c2ccc3nc(-c4ccc(Br)cc4)[nH]c3c2)cc1
active: [5] -51.5% | [9] -26%
inactive: [1] 48.1% | [2] 17.5% | [3] 46.1% | [4] 19.2% | [6] 20.8% | [7] 24.2% | [8] 34.6% | [10] 13.8% | [11] 39.6% | [12] 17.1% | [13] 75.9% | [14] 51.6% | [15] 35.1% | [16] 35% | [19] 82% | [17] 53.2% | [18] 61.9%

CNC(=O)c1cc(Oc2ccc3nc(NC(=O)c4ccc(CN5CCN(C)CC5)c(C(F)(F)F)c4)sc3c2)ccn1
inactive: [2] 16.1% | [3] 55.1% | [4] 75.9% | [5] 57.1% | [6] 47.3% | [7] 31.4% | [8] 56.3% | [11] 59.3% | [12] 76.4% | [13] 58.5% | [14] 104% | [15] 76.9% | [16] 53.3% | [19] 80.3% | [17] 49.9% | [18] 39.2%
active: [1] 8.89% | [9] -28.2% | [10] -38.1%

COc1ccc([C@@H]2[C@@H](O)C(=O)N2c2cc(OC)c(OC)c(OC)c2)cc1
active: [2] 1.28% | [5] 4.38% | [7] -28.6%
inactive: [1] 12.4% | [3] 50.7% | [4] 31.6% | [6] 16.2% | [8] 20.3% | [9] 16.3% | [10] 61% | [11] 51.2% | [12] 24.6% | [13] 29.9% | [14] 74.5% | [15] 26.8% | [16] 25.6% | [17] 24%

C=CCn1c(SCC(=O)Nc2cccc(C(=O)/C=C/c3ccc(Cl)cc3)c2)nc2ccccc2c1=O
inactive: [1] 81.5% | [2] 84.8% | [3] 72.2% | [4] 86.9% | [5] 90.7% | [6] 89% | [7] 99.1% | [8] 72.2% | [9] 77.9% | [10] 93.3% | [11] 99.5% | [12] 86.2% | [13] 67.6% | [14] 96.4% | [15] 90.6% | [16] 76.8% | [19] 78% | [17] 96.6% | [18] 94%

CS(=O)c1nccc(-c2c(-c3ccc(F)c(OCCc4ccc(F)cc4)c3)nc3sccn23)n1 (stereo unspecified)
inactive: [1] 11.7% | [3] 88.7% | [4] 70.8% | [5] 92.6% | [6] 60.5% | [7] 99.1% | [8] 86% | [9] 19.9% | [10] 64.8% | [11] 36.1% | [12] 93.4% | [14] 107% | [15] 37.7% | [16] 47.3% | [19] 82.2% | [17] 14.5%
active: [2] 7.84% | [13] -45.1% | [18] 9.78%

Fc1ccccc1/C=C(/C1=NCCN1)n1cnc2ccccc21
inactive: [1] 93% | [2] 112% | [3] 92.2% | [4] 97.6% | [5] 101% | [6] 95.7% | [7] 106% | [8] 94.9% | [9] 90.3% | [10] 95.3% | [11] 95% | [12] 97.4% | [13] 85.3% | [14] 99.4% | [15] 97% | [16] 84.1% | [17] 108% | [18] 106%

COc1cc(CNC(=O)/C=C/c2ccccc2)ccc1OCC(=O)NO
inactive: [1] 101% | [2] 104% | [3] 85.3% | [4] 98.9% | [5] 101% | [6] 91% | [7] 100% | [8] 92.3% | [9] 91.9% | [10] 107% | [11] 95.2% | [12] 95.8% | [13] 81.8% | [14] 102% | [15] 93.3% | [16] 91.4% | [17] 105% | [18] 95.7%
